# Assay results published in PMC7862700, “An all-to-all approach to the identification of sequence-specific readers for epigenetic DNA modifications on cytosine”.
# Legend:
# Assay in all cases: DAPPL (digital affinity profiling via proximity ligation, sequencing); 10 mM Tris-HCl pH 7.5, 50 mM NaCl, 1 mM DTT, 4% glycerol, room temperature, 30 min; GST-TFs on glutathione beads, 16-mer random dsDNA library, 0.1% formaldehyde crosslink after washing; high values mean tight binding
# Conditions in all cases: protein: recombinant; tags: N-terminal GST; dsDNA, one strand shown
# [1] = molecular target: SPIB (Homo sapiens, UniProt Q01892 1-262)
# Procedure, shortened: (§1)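 Human transcription factors fused to GST were expressed in yeast, captured on glutathione beads, given DNA barcodes and pooled with a GST-only negative control. Pools were incubated with 200 nmole of a 16-mer random double-stranded DNA library in Tris/NaCl/DTT/glycerol buffer at room temperature for 30 min. They were then washed, crosslinked with 0.1% formaldehyde, proximity-ligated (BsaI/T4 ligase, 1 h, 37 °C), PCR-amplified and sequenced on an Illumina NextSeq500. Binding signal is each 6-mer's read frequency for a factor divided by its frequency for the GST control.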
# [2] = molecular target: T1, ELK3 (Homo sapiens, UniProt P41970 1-407)
# T1 sequence: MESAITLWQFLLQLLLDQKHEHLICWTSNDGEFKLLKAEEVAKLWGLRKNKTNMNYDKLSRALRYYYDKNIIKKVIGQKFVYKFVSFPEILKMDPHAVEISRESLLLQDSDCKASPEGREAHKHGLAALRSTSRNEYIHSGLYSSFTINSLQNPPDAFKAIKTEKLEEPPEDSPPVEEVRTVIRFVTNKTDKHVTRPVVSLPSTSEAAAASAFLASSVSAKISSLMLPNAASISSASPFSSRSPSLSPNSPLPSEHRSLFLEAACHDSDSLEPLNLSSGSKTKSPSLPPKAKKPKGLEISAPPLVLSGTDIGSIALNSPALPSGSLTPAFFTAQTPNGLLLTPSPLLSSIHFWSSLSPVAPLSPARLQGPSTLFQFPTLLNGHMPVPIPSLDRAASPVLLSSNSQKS
# Procedure, shortened: as §1
# [3] = molecular target: T2, ERF (Homo sapiens, UniProt P50548 1-548)
# T2 sequence: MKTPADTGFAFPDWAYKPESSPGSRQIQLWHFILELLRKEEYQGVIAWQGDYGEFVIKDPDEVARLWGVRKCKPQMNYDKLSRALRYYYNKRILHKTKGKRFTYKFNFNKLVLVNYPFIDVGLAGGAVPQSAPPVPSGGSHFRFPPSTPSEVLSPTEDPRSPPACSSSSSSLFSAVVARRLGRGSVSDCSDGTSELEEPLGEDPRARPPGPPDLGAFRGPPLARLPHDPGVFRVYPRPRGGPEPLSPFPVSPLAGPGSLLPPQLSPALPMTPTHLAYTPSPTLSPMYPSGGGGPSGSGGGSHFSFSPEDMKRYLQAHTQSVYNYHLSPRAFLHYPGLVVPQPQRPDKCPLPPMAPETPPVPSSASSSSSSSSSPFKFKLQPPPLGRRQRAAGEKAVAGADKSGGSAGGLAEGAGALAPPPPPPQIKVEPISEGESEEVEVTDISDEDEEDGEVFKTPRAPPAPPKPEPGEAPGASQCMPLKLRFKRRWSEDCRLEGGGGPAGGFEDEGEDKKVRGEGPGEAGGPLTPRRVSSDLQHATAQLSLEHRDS
# Procedure, shortened: as §1
# [4] = molecular target: T3, ERG (Homo sapiens, UniProt P11308 1-479)
# T3 sequence: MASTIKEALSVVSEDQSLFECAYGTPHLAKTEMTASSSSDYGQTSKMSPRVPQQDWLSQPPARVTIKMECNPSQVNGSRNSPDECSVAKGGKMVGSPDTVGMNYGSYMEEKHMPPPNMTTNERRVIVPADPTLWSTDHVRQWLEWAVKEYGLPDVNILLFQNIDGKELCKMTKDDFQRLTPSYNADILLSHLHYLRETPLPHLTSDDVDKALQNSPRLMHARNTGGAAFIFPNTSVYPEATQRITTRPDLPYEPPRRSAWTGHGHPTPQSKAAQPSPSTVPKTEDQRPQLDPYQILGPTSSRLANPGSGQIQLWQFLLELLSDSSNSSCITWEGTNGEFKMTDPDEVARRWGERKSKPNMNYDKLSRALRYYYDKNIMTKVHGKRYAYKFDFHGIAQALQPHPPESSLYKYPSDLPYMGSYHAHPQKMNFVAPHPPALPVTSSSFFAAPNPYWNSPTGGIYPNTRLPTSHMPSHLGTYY
# Procedure, shortened: as §1
# [5] = molecular target: T4, ETV3L (Homo sapiens, UniProt Q6ZN32 1-361)
# T4 sequence: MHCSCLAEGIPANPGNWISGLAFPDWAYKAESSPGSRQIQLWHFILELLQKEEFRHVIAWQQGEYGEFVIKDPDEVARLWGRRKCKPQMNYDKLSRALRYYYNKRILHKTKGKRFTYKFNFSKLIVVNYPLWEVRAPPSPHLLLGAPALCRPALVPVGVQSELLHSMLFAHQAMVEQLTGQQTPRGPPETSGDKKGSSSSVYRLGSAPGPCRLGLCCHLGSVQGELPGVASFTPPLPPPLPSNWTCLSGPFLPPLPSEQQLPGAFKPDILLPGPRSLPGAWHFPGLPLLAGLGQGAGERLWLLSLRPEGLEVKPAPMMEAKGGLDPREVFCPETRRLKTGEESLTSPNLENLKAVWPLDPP
# Procedure, shortened: as §1
# [6] = molecular target: T5, ETS2 (Homo sapiens, UniProt P15036 1-469)
# T5 sequence: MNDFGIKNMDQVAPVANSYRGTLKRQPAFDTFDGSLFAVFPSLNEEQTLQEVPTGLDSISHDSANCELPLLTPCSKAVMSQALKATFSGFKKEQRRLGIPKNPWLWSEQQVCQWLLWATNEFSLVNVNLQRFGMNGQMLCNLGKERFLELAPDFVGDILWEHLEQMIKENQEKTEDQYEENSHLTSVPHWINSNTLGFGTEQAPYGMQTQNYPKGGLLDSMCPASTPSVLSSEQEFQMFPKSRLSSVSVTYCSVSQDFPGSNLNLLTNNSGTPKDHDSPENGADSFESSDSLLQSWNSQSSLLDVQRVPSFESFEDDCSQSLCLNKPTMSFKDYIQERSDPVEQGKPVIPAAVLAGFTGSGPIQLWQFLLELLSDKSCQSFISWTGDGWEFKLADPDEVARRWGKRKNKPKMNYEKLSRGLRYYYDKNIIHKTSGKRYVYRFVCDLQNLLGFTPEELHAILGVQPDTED
# Procedure, shortened: as §1
# [7] = molecular target: T6, ETV7 (Homo sapiens, UniProt Q9Y603 1-341)
# T6 sequence: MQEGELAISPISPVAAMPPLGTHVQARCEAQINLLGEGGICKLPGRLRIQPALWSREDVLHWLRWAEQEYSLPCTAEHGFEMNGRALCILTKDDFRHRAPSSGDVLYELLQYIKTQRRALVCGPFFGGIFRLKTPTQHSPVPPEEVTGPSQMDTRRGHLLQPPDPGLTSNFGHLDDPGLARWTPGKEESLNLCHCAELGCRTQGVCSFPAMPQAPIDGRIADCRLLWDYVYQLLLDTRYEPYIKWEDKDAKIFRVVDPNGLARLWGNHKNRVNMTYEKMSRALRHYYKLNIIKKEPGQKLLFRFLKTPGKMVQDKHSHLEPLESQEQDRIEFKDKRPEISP
# Procedure, shortened: as §1
# [8] = molecular target: T7, SPDEF (Homo sapiens, UniProt O95238 1-335)
# T7 sequence: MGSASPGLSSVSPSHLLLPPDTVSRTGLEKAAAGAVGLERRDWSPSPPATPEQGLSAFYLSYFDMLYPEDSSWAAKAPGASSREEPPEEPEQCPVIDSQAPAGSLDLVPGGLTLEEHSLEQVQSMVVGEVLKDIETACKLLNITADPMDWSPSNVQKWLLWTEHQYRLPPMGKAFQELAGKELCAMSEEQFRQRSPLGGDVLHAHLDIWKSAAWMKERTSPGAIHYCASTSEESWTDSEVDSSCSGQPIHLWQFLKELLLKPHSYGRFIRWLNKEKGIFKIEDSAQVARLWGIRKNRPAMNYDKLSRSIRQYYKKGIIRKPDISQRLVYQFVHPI
# Procedure, shortened: as §1
# [9] = molecular target: T8, GABPA (Homo sapiens, UniProt Q06546 1-454)
# T8 sequence: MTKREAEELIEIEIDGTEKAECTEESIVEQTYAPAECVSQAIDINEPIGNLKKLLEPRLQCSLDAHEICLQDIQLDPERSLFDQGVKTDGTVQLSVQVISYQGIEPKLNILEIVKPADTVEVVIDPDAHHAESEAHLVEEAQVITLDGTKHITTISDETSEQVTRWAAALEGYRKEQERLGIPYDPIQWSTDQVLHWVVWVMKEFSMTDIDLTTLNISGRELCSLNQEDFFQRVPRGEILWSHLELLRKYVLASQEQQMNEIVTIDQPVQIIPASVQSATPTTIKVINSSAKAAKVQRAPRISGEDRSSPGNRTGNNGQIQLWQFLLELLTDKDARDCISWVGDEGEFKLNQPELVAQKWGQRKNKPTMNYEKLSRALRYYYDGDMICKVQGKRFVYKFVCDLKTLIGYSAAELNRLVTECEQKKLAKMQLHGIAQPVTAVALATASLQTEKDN
# Procedure, shortened: as §1
# [10] = molecular target: ETV6 (Homo sapiens, UniProt P41212 1-452)
# Procedure, shortened: as §1
# [11] = molecular target: T9, EHF (Homo sapiens, UniProt Q9NZC4 1-300)
# T9 sequence: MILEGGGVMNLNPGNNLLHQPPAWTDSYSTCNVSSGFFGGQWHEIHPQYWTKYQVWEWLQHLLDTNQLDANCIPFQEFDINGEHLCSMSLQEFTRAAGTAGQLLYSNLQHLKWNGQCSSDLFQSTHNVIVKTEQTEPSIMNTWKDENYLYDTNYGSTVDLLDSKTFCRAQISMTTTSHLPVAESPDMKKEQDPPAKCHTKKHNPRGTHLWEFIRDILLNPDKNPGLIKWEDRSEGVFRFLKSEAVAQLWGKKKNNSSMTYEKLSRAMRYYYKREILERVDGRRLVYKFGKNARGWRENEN
# Procedure, shortened: as §1
# [12] = molecular target: T10, ETV3 (Homo sapiens, UniProt P41162-2 1-143)
# T10 sequence: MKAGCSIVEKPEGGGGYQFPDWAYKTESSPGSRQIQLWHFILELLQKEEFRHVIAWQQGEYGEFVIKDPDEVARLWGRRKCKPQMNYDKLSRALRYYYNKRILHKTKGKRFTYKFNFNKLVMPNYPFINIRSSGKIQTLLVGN
# Procedure, shortened: as §1
# [13] = molecular target: T11, ELF5 (Homo sapiens, UniProt Q9UKW6-2 1-255)
# T11 sequence: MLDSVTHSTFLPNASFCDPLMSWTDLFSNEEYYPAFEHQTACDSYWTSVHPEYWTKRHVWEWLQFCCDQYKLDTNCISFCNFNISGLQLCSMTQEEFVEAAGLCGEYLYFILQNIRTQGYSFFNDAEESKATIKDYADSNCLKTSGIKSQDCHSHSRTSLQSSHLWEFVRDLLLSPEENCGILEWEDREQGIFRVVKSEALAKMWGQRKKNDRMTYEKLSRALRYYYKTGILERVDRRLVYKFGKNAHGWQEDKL
# Procedure, shortened: as §1
# [14] = molecular target: ETV1 (Homo sapiens, UniProt P50549 1-477)
# Procedure, shortened: as §1
# Sequence of SPIB (Q01892 whole entry, the tested form may be a part): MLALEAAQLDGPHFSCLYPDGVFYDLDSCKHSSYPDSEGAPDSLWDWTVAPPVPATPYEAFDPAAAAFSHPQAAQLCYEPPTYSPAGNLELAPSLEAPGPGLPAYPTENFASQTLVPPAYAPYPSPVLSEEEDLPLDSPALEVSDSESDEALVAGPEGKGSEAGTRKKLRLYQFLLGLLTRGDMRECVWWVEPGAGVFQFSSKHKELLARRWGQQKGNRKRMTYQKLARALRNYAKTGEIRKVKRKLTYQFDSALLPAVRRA
# Sequence of ETV1 (P50549 whole entry): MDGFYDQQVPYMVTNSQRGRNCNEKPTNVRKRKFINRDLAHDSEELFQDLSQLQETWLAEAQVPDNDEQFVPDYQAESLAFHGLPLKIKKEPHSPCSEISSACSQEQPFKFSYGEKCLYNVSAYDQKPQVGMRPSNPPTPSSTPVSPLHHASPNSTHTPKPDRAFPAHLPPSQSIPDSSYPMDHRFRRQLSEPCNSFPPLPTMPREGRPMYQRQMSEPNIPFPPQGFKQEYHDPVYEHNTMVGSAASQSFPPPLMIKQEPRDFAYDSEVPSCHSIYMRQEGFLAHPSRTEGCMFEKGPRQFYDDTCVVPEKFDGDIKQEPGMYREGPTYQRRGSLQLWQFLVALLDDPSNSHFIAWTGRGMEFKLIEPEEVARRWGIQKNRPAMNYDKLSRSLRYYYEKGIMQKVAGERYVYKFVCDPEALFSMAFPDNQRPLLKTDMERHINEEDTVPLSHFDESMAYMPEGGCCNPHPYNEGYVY
# Sequence of ETV6 (P41212 whole entry): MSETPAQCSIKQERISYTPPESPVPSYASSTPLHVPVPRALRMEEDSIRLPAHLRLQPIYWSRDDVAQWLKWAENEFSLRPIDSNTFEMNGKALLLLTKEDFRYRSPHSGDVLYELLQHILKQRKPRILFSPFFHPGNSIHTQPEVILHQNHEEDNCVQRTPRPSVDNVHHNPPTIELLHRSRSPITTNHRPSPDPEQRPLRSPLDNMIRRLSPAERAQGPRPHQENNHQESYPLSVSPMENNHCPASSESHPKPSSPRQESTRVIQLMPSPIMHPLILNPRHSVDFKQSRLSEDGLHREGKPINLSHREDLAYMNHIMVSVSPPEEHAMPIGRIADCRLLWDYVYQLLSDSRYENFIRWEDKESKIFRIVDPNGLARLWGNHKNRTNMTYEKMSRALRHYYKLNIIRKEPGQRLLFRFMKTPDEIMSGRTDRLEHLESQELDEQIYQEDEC
sequence,measurement,setting,value
CAGTTT,binding signal,[1],"1.03 fold enrichment (6-mer frequency, TF over GST control)"
same,binding signal,[2],"1.04 fold enrichment (6-mer frequency, TF over GST control)"
same,binding signal,[3],"1.01 fold enrichment (6-mer frequency, TF over GST control)"
AAGACA,binding signal,[4],"1 fold enrichment (6-mer frequency, TF over GST control)"
same,binding signal,[1],"1.02 fold enrichment (6-mer frequency, TF over GST control)"
same,binding signal,[2],"1.01 fold enrichment (6-mer frequency, TF over GST control)"
same,binding signal,[3],"1.07 fold enrichment (6-mer frequency, TF over GST control)"
same,binding signal,[5],"1.01 fold enrichment (6-mer frequency, TF over GST control)"
same,binding signal,[6],"1.01 fold enrichment (6-mer frequency, TF over GST control)"
same,binding signal,[7],"1.04 fold enrichment (6-mer frequency, TF over GST control)"
TGTAGT,binding signal,[8],"1.03 fold enrichment (6-mer frequency, TF over GST control)"
TCGCCA,binding signal,[9],"1 fold enrichment (6-mer frequency, TF over GST control)"
same,binding signal,[5],"1.01 fold enrichment (6-mer frequency, TF over GST control)"
GACGAT,binding signal,[3],"1.02 fold enrichment (6-mer frequency, TF over GST control)"
same,binding signal,[7],"1 fold enrichment (6-mer frequency, TF over GST control)"
CGCATC,binding signal,[8],"1.02 fold enrichment (6-mer frequency, TF over GST control)"
GGGTCC,binding signal,[8],"1 fold enrichment (6-mer frequency, TF over GST control)"
GCGCTA,binding signal,[2],"1.13 fold enrichment (6-mer frequency, TF over GST control)"
same,binding signal,[3],"1.05 fold enrichment (6-mer frequency, TF over GST control)"
same,binding signal,[10],"1 fold enrichment (6-mer frequency, TF over GST control)"
GAACAG,binding signal,[4],"1.02 fold enrichment (6-mer frequency, TF over GST control)"
same,binding signal,[11],"1.03 fold enrichment (6-mer frequency, TF over GST control)"
same,binding signal,[1],"1.03 fold enrichment (6-mer frequency, TF over GST control)"
same,binding signal,[7],"1 fold enrichment (6-mer frequency, TF over GST control)"
same,binding signal,[12],"1.05 fold enrichment (6-mer frequency, TF over GST control)"
GACAAA,binding signal,[3],"1.06 fold enrichment (6-mer frequency, TF over GST control)"
same,binding signal,[7],"1.1 fold enrichment (6-mer frequency, TF over GST control)"
CGGTAA,binding signal,[11],"1.01 fold enrichment (6-mer frequency, TF over GST control)"
same,binding signal,[13],"1.05 fold enrichment (6-mer frequency, TF over GST control)"
CAGCAA,binding signal,[2],"1.01 fold enrichment (6-mer frequency, TF over GST control)"
same,binding signal,[3],"1.04 fold enrichment (6-mer frequency, TF over GST control)"
same,binding signal,[7],"1.06 fold enrichment (6-mer frequency, TF over GST control)"
GCTGTC,binding signal,[11],"1 fold enrichment (6-mer frequency, TF over GST control)"
same,binding signal,[3],"1.03 fold enrichment (6-mer frequency, TF over GST control)"
TTGGAC,binding signal,[3],"1.02 fold enrichment (6-mer frequency, TF over GST control)"
same,binding signal,[12],"1.01 fold enrichment (6-mer frequency, TF over GST control)"
GACCCT,binding signal,[3],"1.05 fold enrichment (6-mer frequency, TF over GST control)"
GGTGCT,binding signal,[14],"1.08 fold enrichment (6-mer frequency, TF over GST control)"
ATAGAG,binding signal,[3],"1.01 fold enrichment (6-mer frequency, TF over GST control)"
GTATAG,binding signal,[5],"1 fold enrichment (6-mer frequency, TF over GST control)"
GACGAA,binding signal,[3],"1.01 fold enrichment (6-mer frequency, TF over GST control)"
